The text below walks through data of PubChem BioAssay (EPA / NIEHS).

Active and inactive are the calls of the source. Rule for the calls: active = hit-call score of the fitted dose curve at least 0.9, where 1 is the maximum; inactive = score below 0.9.

For orientation: AC50 means the concentration giving half of the maximal activity seen.

The test can be described thus: ATG_AP_1_CIS: Attagene CIS-FACTORIAL HepG2 Assay for human Activator Protein 1 (AP-1) (AID 2282931). As to conditions: HepG2 Attagene cis-factorial AP-1 reporter mRNA; actives raise or lower the signal. Here is the method:
ATG_CIS is a cell-based, multiplexed-readout assay that uses HepG2, a human liver cell line, with measurements taken at 24 hours after chemical dosing in a 24-well plate.ATG_AP_1_CIS is one of 52 assay component(s) measured or calculated from the ATG_CIS assay. It is designed to make measurements of mRNA induction, a form of inducible reporter, as detected with fluorescence intensity signals by Reverse transcription polymerase chain reaction (RT-PCR) and Capillary electrophoresis technology.Data from the assay component ATG_AP_1_CIS was analyzed into 1 assay endpoint. This assay endpoint, ATG_AP_1_CIS, was analyzed with bidirectional fitting relative to DMSO as the negative control and baseline of activity. Using a type of inducible reporter, measures of mRNA for gain or loss-of-signal activity can be used to understand the reporter gene at the transcription factor-level as they relate to the gene FOS and JUN. Furthermore, this assay endpoint can be referred to as a primary readout, because this assay has produced multiple assay endpoints where this one serves a reporter gene function. To generalize the intended target to other relatable targets, this assay endpoint is annotated to the dna binding intended target family, where the subfamily is basic leucine zipper.
Human liver HepG2 cells are transiently transfected with multiple reporter transcription units (MRTUs) in 6-well plates using FuGene 6 reagent (Roche; 3 ml FuGene/1 mg DNA). The MRTU constructs are regulated by a cis-regulating element (promoter). […] A major difference between the CIS and TRANS system is that in CIS activities of endogenous TFs are measured, whereas the TRANS assay evaluates changes in activities of exogenous, chimeric NR-Gal4 proteins. […] At the end of 24 hour incubation, total RNA was isolated using TriZol reagent (Invitrogen). The isolated RNA is then reverse-transcribed using oligo(dT) primer and Mo-MLV reverse transcriptase (Invitrogen) with DNAse I (Ambion) treatment for 30 min. The one-tenth of the produced cDNA was amplified by PCR using Taq DNA polymerase (Invitrogen) and two reporter sequence-specific primers. The PCR products were fluorescently labeled by primer extension with 6-arboxyfluorescein (6-FAM) 5'-labeled reporter sequence-specific primer (2 min at 95 C, 20 s at 68 C and 10 min at 72 C) and these products were digested with 5U of HpaI (New England Biolabs) for 2h at 37 C. The fragments were purified using Qiaquick PCR columns (Qiagen), analyzed on an ABI 3130xL genetic analyzer (Applied Biosystems) with peak positions identified by using a set of X-rhodamine (ROX)-labeled MapMarker1000 molecular weight standards (BioVentures). The raw capillary electrophoresis data was processed using Attagraph software (Attagene).
As to `O=[N+]([O-])c1cc(C(F)(F)F)c(Cl)c([N+](=O)[O-])c1Cl`, the compound was called inactive. For the compound `COc1cc(OC)nc(Oc2cccc(Oc3nc(OC)cc(OC)n3)c2C(=O)O)n1`, the outcome was inactive.

As for `COC(=O)COc1ccc(Cl)cc1Cl`, the call was inactive. On the same count and under the same terms, to `ClCC(Cl)Cl` belongs “inactive”; to `c1ccc2c(c1)CCCC2`, “inactive”; to `C#CC1(O)CCCCC1`, “inactive”. Same read-out and setting: to `CCC1CCC(=O)O1` (stereo not given) belongs “inactive”; to `Nc1cc(Cl)cc(Cl)c1`, “inactive”; to `C=C(Cl)Cl`, “inactive”. As to `CCOC(=O)N(C)N=O`, the call was inactive. For `COc1cc(OC)c(OC)cc1C=O`, the compound was called inactive.

Take `C[N+](C)=CCl`: the compound was called inactive. `CCCOC(=O)c1ccccc1C(=O)OCCC`: the compound was classed as inactive.

Regarding `O=[N+]([O-])O`, the result was inactive. In the case of `COC(=O)c1ccccc1S(=O)(=O)NC(=O)Nc1nc(C)cc(C)n1`, the result was inactive. With `O=C(O)C(Br)Br`, the compound was called inactive. On to `C[N+](C)(C)CC(=O)O`, for which the call was inactive. Regarding `CNC(=N[N+](=O)[O-])NCC1CCOC1` (stereo not given), the result was inactive. As to `C=COCCCl`, the compound was called inactive. The same measure, in the same setting: to `CCOP(=O)(OCC)OCC` belongs “inactive”; to `O=[N+]([O-])c1ccc(Cl)cc1`, “inactive”; to `CC1(C)CC(=O)CC(C)(C)N1[O]`, “inactive”. Consider `O=c1[nH]c(Cl)c(Cl)cc1Cl`, for which the call was inactive.

On to `CCOP(O)OCC`, for which the call was inactive. With `Cc1ccc(N(SC(F)(Cl)Cl)S(=O)(=O)N(C)C)cc1`, the compound was classed as inactive. With `CC(=O)C=Cc1ccccc1`, the AC50 is 133 µM (active). As for `O=[N+]([O-])O.O=[N+]([O-])O.[Cd]`, the AC50 is 5.97 µM (active). With `Nc1c(Cl)c(Cl)c(Cl)c(Cl)c1Cl`, the result was inactive. As for `CC(C)CCCCCCCOP(=O)(Oc1ccccc1)Oc1ccccc1`, the AC50 is 33.3 µM (active).

`CC=Cc1ccc2c(c1)OCO2`: the compound was classed as inactive.

For the compound `C=CC(=O)OCCCCOC(=O)C=C`, the AC50 is 186 µM (active).

As for `O=[N+]([O-])c1cc([N+](=O)[O-])c2ccccc2c1`, the AC50 is 14.5 µM (active). For the compound `C[C@]12CC[C@H]3[C@@H](CC[C@@]45O[C@@H]4C(O)=C(C#N)C[C@]35C)[C@@H]1CC[C@@H]2O`, the compound was called inactive. Turning to `CC(C)C#N`, the outcome was inactive. Turning to `[Cl-].[Cl-].[Cl-].[Yb+3]`, the result was inactive.

With `C=CCN(CC=C)C(=O)C(Cl)Cl`, the result was inactive.

`CC(C)C(=O)Cl`: the compound was classed as inactive.

Turning to `CCc1cc(C)cc(CC)c1-c1c(OC(=O)C(C)(C)C)n2n(c1=O)CCOCC2`, the call was inactive. In the case of `CCC(=O)c1ccc(Cl)cc1`, the outcome was inactive.

Turning to `CC(C)(Cl)Cl`, the compound was classed as inactive.
